From PubChem BioAssay (NCATS)
Several values for one entry are separate records, joined by “and”; a condition that tells them apart may be missing. Identical values can stand only once. Inconclusive results are not listed. A call without a number means that no potency is given here. Activity calls are given as the source filed them. Unless noted, calls come from the whole dose curve.

Experiments:
[1] = target: Vitamin D3 receptor (Homo sapiens) (UniProt P11473); assay: qHTS assay for small molecule antagonists of vitamin D receptor signaling (AID 588541); note: potency is the fitted concentration of half-maximal effect
In short: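 VDR-UAS-bla HEK293T cells (2000/well, 2% charcoal-stripped FBS) were treated with titrated compounds plus 1-alpha,25-dihydroxyvitamin D3 (50 nM or 3 nM final) for 16 h at 37 C. CCF4 beta-lactamase fluorescence was read; Hill fits gave IC50.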

[2] = target: Vitamin D3 receptor (Homo sapiens) (UniProt P11473); assay: qHTS assay for small molecule agonists of vitamin D receptor signaling (AID 588543)
In short: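 β-lactamase reporter, VDR-UAS-bla HEK293T, agonist mode. Cells plated 5 h at 37 °C, compound titration 16 h at 37 °C, CCF4 dye 2 h RT, ratio 460/530 nm. Hill fit → EC50, efficacy vs 50 nM 1α,25-(OH)2D3.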

[3] = qHTS assay for small molecule agonists of retinoid X receptor alpha signaling (AID 588544); conditions: HEK293T RXRa-UAS-bla, beta-lactamase reporter, 18 h; 530 nm emission
[4] = target: Retinoic acid receptor RXR-alpha (Homo sapiens) (UniProt P19793); assay: as above
[5] = target: Thyroid hormone receptor beta (Homo sapiens) (UniProt P10828); assay: qHTS assay for small molecule agonists of thyroid hormone receptor beta signaling (AID 588545)
In short: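 Agonist-mode beta-lactamase reporter assay, HEK 293 cells, 2% charcoal/dextran FBS; cells plated 4 hrs, compound 18 hrs at 37 C, CCF4 2 hrs RT. Normalized to 10 nM T3 (100%) and DMSO (0%); Hill fit gives EC50, efficacy.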

[6] = target: Thyroid hormone receptor beta (Homo sapiens) (UniProt P10828); assay: qHTS assay for small molecule antagonists of thyroid hormone receptor beta signaling (AID 588547; active = well fitted inhibition curve with a large enough effect in the signal ratio, with a control signal flat, not every such curve was filed as active; the % refers to the signal ratio; note: potency is the fitted concentration of half-maximal effect;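 for activity change % (negative = inhibition): cells stimulated with 0.4 nM T3 agonist during compound exposure; series mostly up to about 77 µM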); conditions: TR-UAS-bla HEK293, beta-lactamase ratio, antagonist mode, 18 h
In short: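 TR-UAS-bla GripTite HEK293 cells in 2% charcoal/dextran FBS medium were preincubated 4 h at 37 C, given compound (0.59 nM to 92 uM) plus 0.4 nM T3 (final) for 18 h, then CCF4 for 2 h at RT; Hill fit gave IC50.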

[7] = target: Voltage-gated inwardly rectifying potassium channel KCNH2 (Homo sapiens) (UniProt Q12809); assay: qHTS Assay for Small Molecule Inhibitors of the Human hERG Channel Activity (AID 588834; active = well fitted inhibition curve with a large enough effect;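 note: lower thallium flux fluorescence means stronger hERG block; nearly all actives have a fitted effect of over 50% in size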; note: potency is the fitted concentration of half-maximal effect)
In short: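 Concentration-response qHTS measuring drop in thallium-sensitive dye signal. U2OS cells carrying BacMam hERG; compound exposure ~10 min, then stimulation buffer and 2 min read at 1 sec intervals.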

[8] = target: Luciferin 4-monooxygenase (Photinus pyralis) (UniProt P08659); assay: Biochemical firefly luciferase enzyme assay for NPC (AID 624030; active = well fitted inhibition curve with a large enough effect;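 note: purified P. pyralis luciferase at 10 nM with luciferin and ATP substrate; series mostly up to about 59 µM; nearly all actives have a fitted effect of over 70% in size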)
In short: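 Counter-screen for direct inhibition of the luciferase enzyme by approved-drug library compounds, run at 10 nM enzyme in 50 mM Tris acetate (final). Luminescence was read within 5 min of enzyme-buffer addition and normalized to PTC124 versus DMSO (0%).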

[9] = qHTS assay for small molecule antagonists of retinoid X receptor alpha signaling (AID 588546; active = well fitted inhibition curve with a large enough effect in the signal ratio, with a control signal flat, not every such curve was filed as active; the % refers to the signal ratio; note: potency is the fitted concentration of half-maximal effect;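 for max response: cells stimulated with 9-cis-retinoic acid as agonist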); conditions: HEK293T RXRa-UAS-bla, beta-lactamase ratio, antagonist mode; measured here: W530 green channel, cytotoxicity proxy
In short: (§1)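 Beta-lactamase reporter inhibition, read as CCF4 fluorescence ratio (ex 405, em 460/530 nm) after 2 h at RT. HEK293T UAS-bla cells, 2500/well, were stimulated with 9-cis-RA at 500 or 100 nM final alongside test compound for 18 h at 37 C.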

[10] = target: Retinoic acid receptor RXR-alpha (Homo sapiens) (UniProt P19793); assay: as above; conditions: HEK293T RXRa-UAS-bla, beta-lactamase ratio, antagonist mode
In short: as §1

Sequence of Vitamin D3 receptor (Homo sapiens) (P11473 whole entry, looked up): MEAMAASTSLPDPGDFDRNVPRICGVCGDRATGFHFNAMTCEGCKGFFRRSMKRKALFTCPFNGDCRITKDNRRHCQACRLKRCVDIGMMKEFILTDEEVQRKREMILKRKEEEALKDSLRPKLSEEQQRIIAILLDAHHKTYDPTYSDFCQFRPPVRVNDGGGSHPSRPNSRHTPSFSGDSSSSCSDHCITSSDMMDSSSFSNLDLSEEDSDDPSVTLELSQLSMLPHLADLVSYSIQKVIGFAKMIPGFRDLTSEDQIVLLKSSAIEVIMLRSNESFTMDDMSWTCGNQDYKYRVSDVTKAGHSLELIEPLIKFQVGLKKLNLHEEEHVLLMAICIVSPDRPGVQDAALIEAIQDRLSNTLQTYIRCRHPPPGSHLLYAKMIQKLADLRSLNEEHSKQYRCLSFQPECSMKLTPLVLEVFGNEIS
Sequence of Thyroid hormone receptor beta (Homo sapiens) (P10828 whole entry, looked up): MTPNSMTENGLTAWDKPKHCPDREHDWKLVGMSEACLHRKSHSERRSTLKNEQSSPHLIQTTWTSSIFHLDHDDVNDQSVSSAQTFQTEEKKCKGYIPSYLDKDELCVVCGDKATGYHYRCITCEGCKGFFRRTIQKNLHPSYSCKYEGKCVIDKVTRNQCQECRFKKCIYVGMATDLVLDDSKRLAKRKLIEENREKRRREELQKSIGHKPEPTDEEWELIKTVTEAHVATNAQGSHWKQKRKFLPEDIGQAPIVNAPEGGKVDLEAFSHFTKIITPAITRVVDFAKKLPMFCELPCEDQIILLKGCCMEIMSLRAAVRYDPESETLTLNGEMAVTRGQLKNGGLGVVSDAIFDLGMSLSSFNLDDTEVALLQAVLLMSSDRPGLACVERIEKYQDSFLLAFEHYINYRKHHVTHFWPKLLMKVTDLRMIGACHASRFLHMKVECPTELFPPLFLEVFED
Sequence of Voltage-gated inwardly rectifying potassium channel KCNH2 (Homo sapiens) (Q12809 whole entry, looked up): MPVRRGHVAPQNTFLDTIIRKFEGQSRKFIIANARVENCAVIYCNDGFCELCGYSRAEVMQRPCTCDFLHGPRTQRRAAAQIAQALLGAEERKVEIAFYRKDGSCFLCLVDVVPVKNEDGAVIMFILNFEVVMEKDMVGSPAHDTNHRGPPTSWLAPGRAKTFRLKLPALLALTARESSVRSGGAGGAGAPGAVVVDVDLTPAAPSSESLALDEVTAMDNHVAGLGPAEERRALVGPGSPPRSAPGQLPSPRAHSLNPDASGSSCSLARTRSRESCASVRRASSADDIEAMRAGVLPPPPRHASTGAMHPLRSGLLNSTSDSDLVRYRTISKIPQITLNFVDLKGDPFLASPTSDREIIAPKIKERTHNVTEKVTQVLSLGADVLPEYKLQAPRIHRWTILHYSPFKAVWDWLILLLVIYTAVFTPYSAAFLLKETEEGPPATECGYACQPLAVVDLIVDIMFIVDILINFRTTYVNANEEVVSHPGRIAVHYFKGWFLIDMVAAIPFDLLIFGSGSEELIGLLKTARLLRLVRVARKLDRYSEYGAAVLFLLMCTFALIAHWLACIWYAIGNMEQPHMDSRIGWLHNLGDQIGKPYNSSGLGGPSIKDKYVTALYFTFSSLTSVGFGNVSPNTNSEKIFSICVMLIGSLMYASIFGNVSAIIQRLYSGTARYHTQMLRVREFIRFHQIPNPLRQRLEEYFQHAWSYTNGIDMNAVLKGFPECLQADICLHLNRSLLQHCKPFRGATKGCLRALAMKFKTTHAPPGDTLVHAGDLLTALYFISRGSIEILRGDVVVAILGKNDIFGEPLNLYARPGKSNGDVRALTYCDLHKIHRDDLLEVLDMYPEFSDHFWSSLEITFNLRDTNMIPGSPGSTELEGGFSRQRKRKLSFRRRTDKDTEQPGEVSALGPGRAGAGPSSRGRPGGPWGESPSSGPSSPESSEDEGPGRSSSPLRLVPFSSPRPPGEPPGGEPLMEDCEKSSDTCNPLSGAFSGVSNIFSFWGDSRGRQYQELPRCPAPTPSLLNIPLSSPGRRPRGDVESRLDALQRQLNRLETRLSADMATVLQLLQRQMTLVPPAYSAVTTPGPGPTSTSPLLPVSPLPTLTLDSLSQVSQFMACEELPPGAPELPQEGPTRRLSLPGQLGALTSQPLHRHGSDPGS
Sequence of Retinoic acid receptor RXR-alpha (Homo sapiens) (P19793 whole entry, looked up): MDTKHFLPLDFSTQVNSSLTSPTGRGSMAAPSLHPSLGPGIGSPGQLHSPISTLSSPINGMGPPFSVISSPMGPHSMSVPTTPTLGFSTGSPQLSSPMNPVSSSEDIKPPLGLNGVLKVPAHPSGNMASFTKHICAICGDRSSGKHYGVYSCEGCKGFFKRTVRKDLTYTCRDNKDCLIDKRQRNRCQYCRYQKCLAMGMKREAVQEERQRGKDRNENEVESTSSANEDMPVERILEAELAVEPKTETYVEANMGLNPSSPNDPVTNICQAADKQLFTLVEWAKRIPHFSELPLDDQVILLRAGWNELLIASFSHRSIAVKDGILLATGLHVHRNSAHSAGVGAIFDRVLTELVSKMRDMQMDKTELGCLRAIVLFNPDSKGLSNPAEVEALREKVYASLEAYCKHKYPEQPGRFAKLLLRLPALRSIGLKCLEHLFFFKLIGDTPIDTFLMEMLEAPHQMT
Sequence of Luciferin 4-monooxygenase (Photinus pyralis) (P08659 whole entry, looked up): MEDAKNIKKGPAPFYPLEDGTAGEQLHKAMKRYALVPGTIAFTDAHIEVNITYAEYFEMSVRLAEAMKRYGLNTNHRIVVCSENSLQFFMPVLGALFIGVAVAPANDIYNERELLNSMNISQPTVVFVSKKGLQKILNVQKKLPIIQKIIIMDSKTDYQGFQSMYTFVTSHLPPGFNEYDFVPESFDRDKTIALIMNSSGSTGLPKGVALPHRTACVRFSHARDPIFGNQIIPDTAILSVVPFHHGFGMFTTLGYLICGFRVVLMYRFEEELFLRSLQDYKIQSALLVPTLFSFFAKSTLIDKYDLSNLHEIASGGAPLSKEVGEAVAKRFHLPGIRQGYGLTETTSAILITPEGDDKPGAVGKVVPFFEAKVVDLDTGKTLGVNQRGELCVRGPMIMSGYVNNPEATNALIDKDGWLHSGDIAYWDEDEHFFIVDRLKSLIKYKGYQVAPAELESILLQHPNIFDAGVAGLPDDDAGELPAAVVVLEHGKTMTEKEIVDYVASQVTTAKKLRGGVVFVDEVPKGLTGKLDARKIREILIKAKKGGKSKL

Compound: C[C@]12CC[C@@H]3c4ccc(O)cc4CC[C@H]3[C@@H]1CC[C@@H]2O
- Potency [1]: inactive
- outcome [2]: inactive
- max response [3]: 6.82%
- outcome [4]: inactive

Compound: CN(C)C(=S)SC(=S)N(C)C
- Potency [1]: inactive
- outcome [2]: inactive
- max response [3]: 0.136%
- outcome [4]: inactive
- outcome [5]: inactive
- max response [9]: 5.78%
- max response [10]: -27.1% (inactive)
- activity change % (negative = inhibition) [6]: 10.8% (inactive)
- Potency [7]: inactive

Compound: Cc1c(C(N)=O)cc([N+](=O)[O-])cc1[N+](=O)[O-]
- Potency [7]: inactive

Compound: Oc1ccc(O)cc1
- outcome [5]: inactive
- Potency [7]: inactive
- Potency [8]: inactive

Compound: CCCCCCc1ccc(O)cc1O
- Potency [1]: inactive
- outcome [2]: inactive
- max response [3]: -14.8% and 0.183%
- outcome [4]: inactive
- outcome [5]: inactive
- max response [9]: 0.899% and 2.91%
- max response [10]: -14.1% (inactive) and -8.39% (inactive)
- activity change % (negative = inhibition) [6]: -14.5% (inactive) and -21.9% (inactive)
- Potency [7]: inactive
- Potency [8]: inactive

Compound: Nc1ccc(C(=O)O)cc1
- max response [3]: 0.621%
- outcome [4]: inactive
- outcome [5]: inactive
- max response [9]: 14.8%
- max response [10]: -5.07% (inactive)
- activity change % (negative = inhibition) [6]: 15.2% (inactive)
- Potency [7]: inactive
- Potency [8]: inactive

Compound: C[C@H]1C[C@H]2[C@@H]3CCC4=CC(=O)C=C[C@]4(C)[C@@]3(Cl)[C@@H](O)C[C@]2(C)[C@@]1(O)C(=O)CO
- Potency [1]: inactive
- outcome [2]: inactive
- outcome [5]: inactive
- max response [9]: 10.8%
- max response [10]: -25.7% (inactive)
- activity change % (negative = inhibition) [6]: 1.92% (inactive)
- Potency [7]: inactive
- Potency [8]: inactive

Compound: CC[N+](CC)(CCNC(=O)C(=O)NCC[N+](CC)(CC)Cc1ccccc1Cl)Cc1ccccc1Cl
- Potency [7]: inactive

Compound: CN1CCCC(CC2c3ccccc3Sc3ccccc32)C1 (configuration not stated)
- Potency [7]: 4.47 µM (active)

Compound: COc1cccc2c1C(=O)c1c(O)c3c(c(O)c1C2=O)C[C@@](O)(C(C)=O)C[C@@H]3O[C@H]1C[C@H](N)[C@H](O)[C@H](C)O1
- Potency [1]: 8.91 µM (active)
- max response [9]: -11.9%
- Potency [10]: 5.62 µM (active)
- Potency [6]: 5.01 µM (active)
- Potency [7]: inactive

Compound: O=c1ccc2ccccc2o1
- max response [3]: -0.417% and -9.49%
- outcome [4]: inactive
- outcome [5]: inactive
- max response [9]: 0.52% and -14.8% and -12.1%
- max response [10]: 19.9% (inactive) and -2.2% (inactive) and -3.66% (inactive)
- activity change % (negative = inhibition) [6]: -6.73% (inactive) and 13.3% (inactive) and -20.8% (inactive)
- Potency [7]: inactive
- Potency [8]: inactive

Compound: CC(=O)Oc1ccc(C(c2ccc(OC(C)=O)cc2)c2ccccn2)cc1
- Potency [1]: inactive
- outcome [2]: inactive
- activity change % (negative = inhibition) [6]: 5.36% (inactive)
- Potency [7]: inactive
- Potency [8]: inactive

Compound: C[C@]12CC[C@@H]3c4ccc(O)cc4CC[C@H]3[C@@H]1C[C@@H](O)[C@@H]2O
- Potency [7]: inactive

Compound: CC(C)(Oc1ccc(Cl)cc1)C(=O)O
- Potency [1]: inactive
- outcome [2]: inactive
- max response [3]: -16.7%
- outcome [4]: inactive
- outcome [5]: inactive
- max response [9]: -15.3%
- max response [10]: 2.91% (inactive)
- Potency [7]: inactive
- Potency [8]: inactive

Compound: C=C(CC)C(=O)c1ccc(OCC(=O)O)c(Cl)c1Cl
- outcome [5]: inactive
- Potency [7]: inactive
- Potency [8]: inactive

Compound: CC(C)(C)CC(C)(C)c1ccc(OCCOCC[N+](C)(C)Cc2ccccc2)cc1
- outcome [2]: inactive
- Potency [8]: inactive

Compound: CC(O)(P(=O)(O)O)P(=O)(O)O
- max response [3]: -19.3%
- outcome [4]: inactive
- outcome [5]: inactive
- max response [9]: -2.39%
- max response [10]: -16.3% (inactive)
- activity change % (negative = inhibition) [6]: -8.4% (inactive)
- Potency [8]: inactive

Compound: COc1c2occc2c(OC)c2c(=O)cc(C)oc12
- Potency [7]: inactive

Compound: O=C1OC(c2ccc(O)cc2)(c2ccc(O)cc2)c2ccccc21
- Potency [1]: inactive
- outcome [2]: inactive
- max response [3]: 14.6% and 3.81%
- outcome [4]: inactive
- outcome [5]: inactive
- max response [9]: 6.51%
- max response [10]: -28% (inactive)
- activity change % (negative = inhibition) [6]: -18.5% (inactive) and 8.75% (inactive)
- Potency [7]: 15.8 µM (active)

Compound: Cc1cc(=O)n(-c2ccccc2)n1C
- Potency [1]: inactive
- outcome [2]: inactive
- max response [3]: -30.7%
- outcome [4]: inactive
- max response [9]: -18.2%
- max response [10]: 0.0131% (inactive)
- activity change % (negative = inhibition) [6]: 5.56% (inactive)
- Potency [7]: inactive
- Potency [8]: inactive

Compound: CN(C)/N=N/c1nc[nH]c1C(N)=O
- max response [3]: 27.5%
- outcome [4]: inactive
- outcome [5]: inactive
- max response [9]: -0.507%
- max response [10]: 17.7% (inactive)
- activity change % (negative = inhibition) [6]: -19.3% (inactive)
- Potency [7]: inactive
- Potency [8]: inactive
